# From publication PMC7862700, “An all-to-all approach to the identification of sequence-specific readers for epigenetic DNA modifications on cytosine”
# Columns and labels:
# Experiment in all cases: DAPPL (digital affinity profiling via proximity ligation, sequencing); 10 mM Tris-HCl pH 7.5, 50 mM NaCl, 1 mM DTT, 4% glycerol, room temperature, 30 min; GST-TFs on glutathione beads, 16-mer random dsDNA library, 0.1% formaldehyde crosslink after washing; high values mean tight binding
# Details in all cases: protein: recombinant; tags: N-terminal GST; dsDNA, one strand shown
# ERF = target: T1, ERF (Homo sapiens, UniProt P50548 1-548)
# T1 sequence: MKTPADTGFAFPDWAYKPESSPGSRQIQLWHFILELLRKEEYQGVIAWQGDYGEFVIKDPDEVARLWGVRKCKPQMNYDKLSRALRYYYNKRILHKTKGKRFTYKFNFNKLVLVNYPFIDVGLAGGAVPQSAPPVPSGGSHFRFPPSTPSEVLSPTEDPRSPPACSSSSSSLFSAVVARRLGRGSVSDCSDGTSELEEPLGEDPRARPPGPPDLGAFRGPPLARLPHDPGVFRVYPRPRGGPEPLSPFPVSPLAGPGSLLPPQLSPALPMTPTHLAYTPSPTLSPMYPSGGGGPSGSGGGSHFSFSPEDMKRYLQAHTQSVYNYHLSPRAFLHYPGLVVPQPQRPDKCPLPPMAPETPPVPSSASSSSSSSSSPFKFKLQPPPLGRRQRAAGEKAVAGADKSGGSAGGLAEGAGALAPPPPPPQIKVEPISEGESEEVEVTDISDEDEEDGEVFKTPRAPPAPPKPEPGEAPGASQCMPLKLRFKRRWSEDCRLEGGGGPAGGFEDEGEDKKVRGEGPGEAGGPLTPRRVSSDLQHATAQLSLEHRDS
# Outline: (§1)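 Pools of DNA-barcoded human transcription factors, expressed in yeast as GST fusions on glutathione beads and combined with a tag-only sample, were incubated with 200 nmole of a 16-mer random double-stranded DNA library. Incubation took 30 min at room temperature in Tris/NaCl/DTT/glycerol buffer and was followed by washing, 0.1% formaldehyde crosslinking, proximity ligation (BsaI/T4 ligase, 1 h, 37 °C), PCR amplification and sequencing on an Illumina NextSeq500. Binding signal is the ratio of a hexamer's read frequency for a factor to its frequency for the tag-only sample.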
# ETV3L = target: T2, ETV3L (Homo sapiens, UniProt Q6ZN32 1-361)
# T2 sequence: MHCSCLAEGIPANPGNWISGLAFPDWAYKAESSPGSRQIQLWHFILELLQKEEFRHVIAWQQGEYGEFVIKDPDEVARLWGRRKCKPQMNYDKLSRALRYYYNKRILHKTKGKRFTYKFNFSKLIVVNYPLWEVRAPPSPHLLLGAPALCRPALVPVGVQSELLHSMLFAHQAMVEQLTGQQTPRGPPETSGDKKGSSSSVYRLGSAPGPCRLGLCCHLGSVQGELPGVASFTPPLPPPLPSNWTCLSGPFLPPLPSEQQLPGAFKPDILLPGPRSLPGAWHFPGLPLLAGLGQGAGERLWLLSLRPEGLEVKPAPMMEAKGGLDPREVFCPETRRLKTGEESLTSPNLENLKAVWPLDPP
# Outline: as §1
# ETS2 = target: T3, ETS2 (Homo sapiens, UniProt P15036 1-469)
# T3 sequence: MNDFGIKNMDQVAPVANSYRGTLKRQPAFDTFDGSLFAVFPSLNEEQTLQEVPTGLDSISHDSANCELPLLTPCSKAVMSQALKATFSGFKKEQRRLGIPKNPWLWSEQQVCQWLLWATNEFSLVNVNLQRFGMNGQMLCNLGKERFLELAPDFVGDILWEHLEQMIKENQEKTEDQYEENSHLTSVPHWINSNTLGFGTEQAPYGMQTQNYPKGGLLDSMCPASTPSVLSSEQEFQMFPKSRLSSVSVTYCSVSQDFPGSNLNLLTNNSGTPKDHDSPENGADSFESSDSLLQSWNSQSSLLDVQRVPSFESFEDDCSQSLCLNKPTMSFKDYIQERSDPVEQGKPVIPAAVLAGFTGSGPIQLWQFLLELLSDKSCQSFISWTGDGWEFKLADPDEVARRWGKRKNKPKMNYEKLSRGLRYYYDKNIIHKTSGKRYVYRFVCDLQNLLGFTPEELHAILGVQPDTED
# Outline: as §1
# SPDEF = target: T4, SPDEF (Homo sapiens, UniProt O95238 1-335)
# T4 sequence: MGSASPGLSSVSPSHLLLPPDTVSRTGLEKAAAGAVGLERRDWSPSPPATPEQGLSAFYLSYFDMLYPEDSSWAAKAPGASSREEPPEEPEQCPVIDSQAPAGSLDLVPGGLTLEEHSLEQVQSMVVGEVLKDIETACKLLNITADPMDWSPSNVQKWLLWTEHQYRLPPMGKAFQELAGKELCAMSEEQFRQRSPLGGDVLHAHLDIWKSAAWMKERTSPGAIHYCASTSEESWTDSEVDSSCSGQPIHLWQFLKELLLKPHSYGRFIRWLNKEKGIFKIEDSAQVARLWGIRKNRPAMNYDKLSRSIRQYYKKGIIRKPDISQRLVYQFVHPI
# Outline: as §1
# ETV7 = target: T5, ETV7 (Homo sapiens, UniProt Q9Y603 1-341)
# T5 sequence: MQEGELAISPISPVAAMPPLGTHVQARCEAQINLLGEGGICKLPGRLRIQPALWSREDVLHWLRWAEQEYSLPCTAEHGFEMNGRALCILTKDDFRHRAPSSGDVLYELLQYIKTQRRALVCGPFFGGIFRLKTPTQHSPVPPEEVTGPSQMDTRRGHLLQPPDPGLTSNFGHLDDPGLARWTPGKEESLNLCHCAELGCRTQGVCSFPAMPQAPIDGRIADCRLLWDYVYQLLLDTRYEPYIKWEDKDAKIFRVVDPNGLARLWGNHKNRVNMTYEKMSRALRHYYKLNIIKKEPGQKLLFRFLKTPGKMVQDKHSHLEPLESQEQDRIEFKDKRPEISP
# Outline: as §1
# ELF5 = target: T6, ELF5 (Homo sapiens, UniProt Q9UKW6-2 1-255)
# T6 sequence: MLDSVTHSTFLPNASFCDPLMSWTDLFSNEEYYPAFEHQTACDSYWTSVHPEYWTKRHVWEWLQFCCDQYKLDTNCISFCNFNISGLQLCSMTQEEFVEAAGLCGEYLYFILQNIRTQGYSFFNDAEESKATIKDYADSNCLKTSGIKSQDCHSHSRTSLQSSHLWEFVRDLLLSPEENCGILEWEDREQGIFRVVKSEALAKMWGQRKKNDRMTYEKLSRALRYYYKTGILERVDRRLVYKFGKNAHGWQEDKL
# Outline: as §1
# ETV3 = target: T7, ETV3 (Homo sapiens, UniProt P41162-2 1-143)
# T7 sequence: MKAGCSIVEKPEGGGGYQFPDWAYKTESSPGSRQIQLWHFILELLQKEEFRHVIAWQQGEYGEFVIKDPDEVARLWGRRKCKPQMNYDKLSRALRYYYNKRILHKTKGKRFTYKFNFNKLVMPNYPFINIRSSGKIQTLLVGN
# Outline: as §1
# ETV6 = ETV6 (Homo sapiens, UniProt P41212 1-452)
# Outline: as §1
# ETV6, sequence (P41212 whole entry): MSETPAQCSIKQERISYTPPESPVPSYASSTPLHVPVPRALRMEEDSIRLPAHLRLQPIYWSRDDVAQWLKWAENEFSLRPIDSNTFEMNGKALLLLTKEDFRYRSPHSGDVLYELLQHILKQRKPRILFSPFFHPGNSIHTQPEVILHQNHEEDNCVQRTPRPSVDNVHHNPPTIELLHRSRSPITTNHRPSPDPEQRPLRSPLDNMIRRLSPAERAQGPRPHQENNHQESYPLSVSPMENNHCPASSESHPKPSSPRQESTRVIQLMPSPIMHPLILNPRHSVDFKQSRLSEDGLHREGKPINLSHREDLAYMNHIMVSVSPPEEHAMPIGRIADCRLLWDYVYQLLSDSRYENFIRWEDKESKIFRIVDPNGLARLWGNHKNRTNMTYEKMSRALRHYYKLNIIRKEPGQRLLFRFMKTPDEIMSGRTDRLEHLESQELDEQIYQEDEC
Sequence,binding signal (ERF),binding signal (ETV3L),binding signal (ETS2),binding signal (SPDEF),binding signal (ETV7),binding signal (ELF5),binding signal (ETV3),binding signal (ETV6)
TACTTT,"1.39 fold enrichment (6-mer frequency, TF over GST control)","1.35 fold enrichment (6-mer frequency, TF over GST control)","1.32 fold enrichment (6-mer frequency, TF over GST control)","1.35 fold enrichment (6-mer frequency, TF over GST control)","1.36 fold enrichment (6-mer frequency, TF over GST control)","1.34 fold enrichment (6-mer frequency, TF over GST control)","1.34 fold enrichment (6-mer frequency, TF over GST control)","1.37 fold enrichment (6-mer frequency, TF over GST control)"
AATGCA,"1.3 fold enrichment (6-mer frequency, TF over GST control)","1.28 fold enrichment (6-mer frequency, TF over GST control)","1.28 fold enrichment (6-mer frequency, TF over GST control)","1.23 fold enrichment (6-mer frequency, TF over GST control)","1.3 fold enrichment (6-mer frequency, TF over GST control)","1.31 fold enrichment (6-mer frequency, TF over GST control)","1.25 fold enrichment (6-mer frequency, TF over GST control)","1.37 fold enrichment (6-mer frequency, TF over GST control)"
CCGGAT,"2.87 fold enrichment (6-mer frequency, TF over GST control)","3.03 fold enrichment (6-mer frequency, TF over GST control)","3.38 fold enrichment (6-mer frequency, TF over GST control)","6.71 fold enrichment (6-mer frequency, TF over GST control)","2.7 fold enrichment (6-mer frequency, TF over GST control)","3.7 fold enrichment (6-mer frequency, TF over GST control)","3.64 fold enrichment (6-mer frequency, TF over GST control)","3.06 fold enrichment (6-mer frequency, TF over GST control)"
TTACCC,"1.35 fold enrichment (6-mer frequency, TF over GST control)","1.26 fold enrichment (6-mer frequency, TF over GST control)","1.42 fold enrichment (6-mer frequency, TF over GST control)","1.33 fold enrichment (6-mer frequency, TF over GST control)","1.41 fold enrichment (6-mer frequency, TF over GST control)","1.43 fold enrichment (6-mer frequency, TF over GST control)","1.35 fold enrichment (6-mer frequency, TF over GST control)","1.29 fold enrichment (6-mer frequency, TF over GST control)"
TGCTTT,"1.29 fold enrichment (6-mer frequency, TF over GST control)","1.11 fold enrichment (6-mer frequency, TF over GST control)","1.07 fold enrichment (6-mer frequency, TF over GST control)","1.02 fold enrichment (6-mer frequency, TF over GST control)","1.19 fold enrichment (6-mer frequency, TF over GST control)","1.15 fold enrichment (6-mer frequency, TF over GST control)","1.14 fold enrichment (6-mer frequency, TF over GST control)","1.1 fold enrichment (6-mer frequency, TF over GST control)"
CTACGA,"1.23 fold enrichment (6-mer frequency, TF over GST control)","1.24 fold enrichment (6-mer frequency, TF over GST control)","1.25 fold enrichment (6-mer frequency, TF over GST control)","1.17 fold enrichment (6-mer frequency, TF over GST control)","1.26 fold enrichment (6-mer frequency, TF over GST control)","1.19 fold enrichment (6-mer frequency, TF over GST control)","1.15 fold enrichment (6-mer frequency, TF over GST control)","1.16 fold enrichment (6-mer frequency, TF over GST control)"
TTCGCT,"1.4 fold enrichment (6-mer frequency, TF over GST control)","1.24 fold enrichment (6-mer frequency, TF over GST control)","1.3 fold enrichment (6-mer frequency, TF over GST control)","1.2 fold enrichment (6-mer frequency, TF over GST control)","1.34 fold enrichment (6-mer frequency, TF over GST control)","1.23 fold enrichment (6-mer frequency, TF over GST control)","1.23 fold enrichment (6-mer frequency, TF over GST control)","1.23 fold enrichment (6-mer frequency, TF over GST control)"
TCTGAA,"1.27 fold enrichment (6-mer frequency, TF over GST control)","1.15 fold enrichment (6-mer frequency, TF over GST control)","1.27 fold enrichment (6-mer frequency, TF over GST control)","1.23 fold enrichment (6-mer frequency, TF over GST control)","1.07 fold enrichment (6-mer frequency, TF over GST control)","1.07 fold enrichment (6-mer frequency, TF over GST control)","1.09 fold enrichment (6-mer frequency, TF over GST control)","1.16 fold enrichment (6-mer frequency, TF over GST control)"
